Results: PubChem BioAssay (NCATS)
Inconclusive results are not listed. Unmarked numbers belong to inactive results. Active and inactive are the calls of the source. Calls follow the shape of the dose curve; as a rule, active = well fitted inhibition curve with a large enough effect; inconclusive = small, poorly fitted or top-dose-only effect; inactive = no such curve, though single readings can be large or run the other way.

assay: Primary fluorescence-based thiol-reactive (MSTI) qHTS assay for identification of artifact compounds. (AID 1845221); conditions: MSTI thiol-reactivity probe, 1 h; series mostly up to 53.8 µM; activity change, negative = thiol reactive: at the top concentration; also: nearly all actives have a fitted effect of over 65% in size;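 as to activity change, negative = thiol reactive: thiol-reactive compounds lower the probe fluorescence signal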
From the text: PI: Alexander Tropsha Ph.D.
UNC Eshelman School of Pharmacy
University of North Carolina, Chapel Hill, North Carolina
Hits from high-throughput screening (HTS) of chemical libraries are often false positives due to their interference with the assay detection technology. In response to this problem, we generated the largest publicly available library of chemical liabilities and developed a free webtool to predict HTS artifacts, both of which are described herein. More specifically, we generated, curated, and integrated HTS datasets for thiol reactivity, redox activity, and luciferase (firefly and nano) activity. Using these curated datasets, we developed and validated several Quantitative Structure-Interference Relationship (QSIR) models to predict nuisance behavior. […] These models were employed for virtual profiling of the National Center for Advancing Translational Science's (NCATS) in-house library, and 256 compounds for each assay were selected for the experimental validation of nuisance behavior. The BA for these external predictions ranged from 58 to 78% for compounds within the applicability domains of the models. […] The models developed in this study, along with aggregation models previously developed by our group (SCAM Detective) were implemented in "Liability Predictor," an online tool which may be used as part of chemical library design or for triaging HTS hits. Both the models and the curated datasets are publicly available at https://liability.mml.unc.edu/.
SEQUENCE No. (e.g., 1, 2, 3, etc.); […] (e.g., Cells, Incubation, Reagent, etc.); VALUE; DESCRIPTION.
1; Reagent; 4 uL; […].
2; Compounds and control; 16 nL; Kalypsis pin tool (Wako USA) equipped with a 1536-well pin head.
4; Detection; Fluorescence, ViewLux microplate reader, 525 nm excitation, 598 nm emission.
NOTES (numbers refer to Sequence numbers above)
1. Assays determining (E)-2-(4-mercaptostyryl)-1,3,3-trimethyl-3H-indol-1-ium (MSTI) reactivity were performed as previously described in the literature with modifications for the quick identification of compounds reacting with thiol. In brief, 4 uL of MSTI or positive control Acetyl-MSTI (final concentrations of 4 uM and 4 uM, respectively) in assay buffer (2% DMSO in 1X PBS pH 7.4) was dispensed into all wells of a 1536-well assay plate (solid-bottom black plate; Greiner Bio One, Monroe, NC).
2. A Wako Pin-tool (Wako Automation, Richmond, VA) was used to transfer 16 nL of compounds (consisting of 7-plates in qHTS format, final concentration range 18.3 nM to 114 uM) or control MLS001163887 (final concentration range 1.22 nM to 40 uM).
3. Plates were centrifuged (121xg, 15 seconds) and incubated for 1 hour at room temperature protected from light.
4. Samples were read for fluorescence (Ex/Em = 525(20)/598(25) nm) on a ViewLux CCD imager (PerkinElmer). Data were normalized to Acetyl-MSTI (0% activity) and MSTI (100% activity) and the resulting percent inhibition data were fitted to a 4-parameter Hill equation using NCATS in-house software.
Potency is read from the fitted curve at half-maximal effect.

| SMILES | activity change, negative = thiol reactive | Potency |
| --- | --- | --- |
| OC[C@H]1O[C@H](O[C@]2(CCl)O[C@H](CCl)[C@@H](O)[C@@H]2O)[C@H](O)[C@@H](O)[C@H]1Cl | -5.18% | – |
| COC(=O)C1=C(C)NC(C)=C(C(=O)O[C@@H]2CCCN(Cc3ccccc3)C2)[C@@H]1c1cccc([N+](=O)[O-])c1 | 128% | – |
| CCCCS(=O)(=O)N[C@@H](Cc1ccc(OCCCCC2CCNCC2)cc1)C(=O)O | 7.43% | – |
| COC(=O)CCc1ccc(OCC(O)CNC(C)C)cc1 (stereo not given) | -7.66% | – |
| CN1[C@@H]2CC[C@H]1CC(OC(=O)c1c[nH]c3ccccc13)C2 (stereo not given in full) | -1.16% | – |
| Nc1ccn([C@@H]2O[C@H](CO)[C@@H](O)C2(F)F)c(=O)n1 | -16.7% | – |
| CC(CCc1ccccc1)NCC(O)c1ccc(O)c(C(N)=O)c1 (stereo not given) | 5.96% | – |
| CC(C)(C)CC(C)(C)c1ccc(OCCOCC[N+](C)(C)Cc2ccccc2)cc1 | -25.9% | – |
| CC(=O)OCC(=O)[C@@]1(O)CC[C@H]2[C@@H]3CCC4=CC(=O)C=C[C@]4(C)[C@H]3[C@@H](O)C[C@@]21C | 142% | – |
| CC(=O)O[C@]1(C(C)=O)CC[C@H]2[C@@H]3C[C@H](C)C4=CC(=O)CC[C@]4(C)[C@H]3CC[C@@]21C | 83.3% | – |
| COc1ccc(CN2CCN(C(c3ccc(F)cc3)c3ccc(F)cc3)CC2)c(OC)c1OC | -8.85% | – |
| CN1C(CCl)Nc2cc(Cl)c(S(N)(=O)=O)cc2S1(=O)=O (stereo not given) | -5.46% | – |
| C#C[C@]1(OC(C)=O)CC[C@H]2[C@@H]3CCC4=C[C@@H](OC(C)=O)CC[C@@H]4[C@H]3CC[C@@]21C | 45.3% | – |
| Cc1ccccc1C(=O)Nc1ccc(C(=O)N2CCCC(N(C)C)c3ccccc32)cc1 (stereo not given) | 68.9% | – |
| Cc1onc(-c2c(Cl)cccc2Cl)c1C(=O)N[C@@H]1C(=O)N2[C@@H]1SC(C)(C)[C@@H]2C(=O)O | 32% | – |
| CN(C)CCCOc1nn(Cc2ccccc2)c2ccccc12 | 39.7% | – |
| CC(C)(C)NC(=O)[C@@H]1CN(Cc2cccnc2)CCN1C[C@@H](O)C[C@@H](Cc1ccccc1)C(=O)N[C@H]1c2ccccc2C[C@H]1O | -1.93% | – |
| CC(C)n1nc(-c2cc3cc(O)ccc3[nH]2)c2c(N)ncnc21 | – | 10.6 µM (active) |
| O=C(OCCOCCO)c1ccccc1Nc1cccc(C(F)(F)F)c1 | 129% | – |
| Cc1ccc(C(=O)C(C)CN2CCCCC2)cc1 (stereo not given) | -1.72% | – |
| COc1cccc(OC)c1C(=O)N[C@@H]1C(=O)N2[C@@H]1SC(C)(C)[C@@H]2C(=O)O | 50.6% | – |
| Cc1nc2n(c(=O)c1CCN1CCC(c3noc4cc(F)ccc34)CC1)CCC[C@H]2O | -2.91% | – |
| O=c1[nH]c(=O)n([C@H]2CCCO2)cc1F | -4.16% | – |
| NC(=NCCCCCCN=C(N)/N=C(\N)Nc1ccc(Cl)cc1)/N=C(\N)Nc1ccc(Cl)cc1 | 250% | – |
| CC(=O)OCC(=O)[C@@]1(O)[C@H](C)C[C@H]2[C@@H]3CCC4=CC(=O)C=C[C@]4(C)[C@@]3(F)[C@@H](O)C[C@@]21C | 109% | – |
